# System: T1, MEK5
# T1 construct: gene MAP2K5
# 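Also: kd values determined as follow-up on hits from a single-replicate KINOMEscan panel screen.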
row,SMILES,Kd
1,Cn1cncc1-c1cc2c(Nc3ccc(OCc4ccccc4)cc3)ncnc2cn1 [GW281179],140 nM
2,CS(=O)(=O)Cc1ccc(Nc2nccc(-c3c(-c4cccc(NC(=O)C5CCCCC5)c4)nn4ncccc34)n2)cc1 [GSK350559],35 nM
3,COC(=O)C(NC(=O)NC1CCN(c2ccnc(Nc3ccc(F)cc3)n2)C1)c1ccccc1 (stereo not drawn) [GSK1379712],270 nM
4,Nc1ncnc2occ(-c3ccc4c(c3)CCN4C(=O)Cc3cc(F)ccc3F)c12 [GSK2645446],750 nM
5,CS(=O)(=O)CCNCc1nc(-c2ccc3ncnc(Nc4ccc(OCc5ccccc5)c(Cl)c4)c3c2)cs1.Cl [GW582764],700 nM
6,CS(=O)(=O)CCNCc1nc(-c2ccc3ncnc(Nc4ccc5c(cnn5Cc5ccccc5)c4)c3c2)cs1.Cl.Cl [GW569716],43 nM
7,COc1cc2ncnc(Nc3cccc(Br)c3)c2cc1OC.Cl [GI230329],700 nM

# System: T2, MLCK
# T2 construct: gene MYLK3
row,SMILES,Kd
1,O=C(Nc1n[nH]c2nc(-c3cccs3)c(Br)cc12)C1CC1 [SB-735297],180 nM
2,CS(=O)(=O)CCNCc1nc(-c2ccc3ncnc(Nc4ccc(OCc5ccccc5)c(Cl)c4)c3c2)cs1.Cl [GW582764],> 10000 nM
3,O=C(Nc1n[nH]c2nc(-c3cccs3)c(Br)cc12)C1CCCC1 [SB-743341],290 nM

# System: MYLK2
row,SMILES,Kd
1,O=C(Nc1n[nH]c2nc(-c3cccs3)c(Br)cc12)C1CC1 [SB-735297],8.4 nM
2,O=C(Nc1n[nH]c2nc(-c3ccco3)c(Br)cc12)C1CCN(Cc2ccccc2)C1.O=C(O)[C@H](O)[C@@H](O)C(=O)O (stereo not drawn) [SB-742034],460 nM
3,Nc1cccc(-c2ccc3c(N)n[nH]c3c2)n1 [GSK2192730],180 nM
4,O=C(Nc1n[nH]c2nc(-c3cccs3)c(Br)cc12)C1CCCC1 [SB-743341],26 nM
5,O=C(Nc1n[nH]c2cc(-c3ccsc3)ccc12)C1CC1 [SB-732932],41 nM

# System: PDGFRB
row,SMILES,Kd
1,Cc1cnc(N)c(/C=C/c2cncc(C(=O)NCCc3ccc(Cl)cc3Cl)c2)c1.Cl [GSK190937],140 nM
2,CS(=O)(=O)Cc1ccc(Nc2nccc(-c3c(-c4cccc(NC(=O)C5CCCCC5)c4)nn4ncccc34)n2)cc1 [GSK350559],74 nM
3,Cc1ccc(NC(=O)c2ccc(Cl)cc2)cc1-c1ccc(C(=O)Nc2ccncc2)cc1 [GSK1398467],9.7 nM
4,Cc1ccc(NC(=O)Nc2ccc(Cl)c(C(F)(F)F)c2)cc1-c1ccc(C(=O)Nc2ccncc2)cc1 [GSK1398470],270 nM
5,Cc1ccc(NC(=O)Nc2ccc(Cl)cc2)cc1-c1ccc(C(=O)Nc2ccncc2)cc1 [GSK1398472],86 nM
6,Cc1ccc(NC(=O)Nc2ccccc2F)cc1-c1ccc(C(=O)Nc2ccncc2)cc1 [GSK1398477],47 nM
7,Cc1ccc(NC(=O)Nc2ccccc2)cc1-c1ccc(C(=O)Nc2ccncc2)cc1 [GSK1398471],28 nM
8,O=C(Nc1n[nH]c2cc(-c3ccsc3)ccc12)C1CC1 [SB-732932],700 nM
9,COc1cccc(NC(=O)Nc2ccc(C)c(-c3ccc(C(=O)Nc4ccncc4)cc3)c2)c1 [GSK1398474],40 nM

# System: PIK3C2B
row,SMILES,Kd
1,CNCc1ccc2nc(NC(=O)c3ccc(C(C)(C)C)cc3)cn2c1,> 10000 nM
2,COc1cccc(NC(=O)Nc2ccc(C)c(-c3ccc(C(=O)Nc4ccncc4)cc3)c2)c1 [GSK1398474],> 10000 nM
3,Fc1ccc(-c2nc3n(c2-c2ccncc2)CCS3)cc1 [GI98581],> 10000 nM
4,COc1ccc(Nc2nccc(NCCNC(=O)Nc3cc(C)ccc3C)n2)cc1 [GSK1379899],> 10000 nM

# System: PIK3CA
row,SMILES,Kd
1,CNCc1ccc2nc(NC(=O)c3ccc(C(C)(C)C)cc3)cn2c1,> 10000 nM
2,COc1cccc(NC(=O)Nc2ccc(C)c(-c3ccc(C(=O)Nc4ccncc4)cc3)c2)c1 [GSK1398474],> 10000 nM
3,Fc1ccc(-c2nc3n(c2-c2ccncc2)CCS3)cc1 [GI98581],> 10000 nM
4,COc1ccc(Nc2nccc(NCCNC(=O)Nc3cc(C)ccc3C)n2)cc1 [GSK1379899],> 10000 nM

# System: PIK3CB
row,SMILES,Kd
1,Cc1ccccc1Cn1ccn2c(=O)cc(N3CCOCC3)nc12 [GSK2269905],27 nM
2,O=c1cc(N2CCOCC2)nc2n(Cc3ccccc3F)ccn12 [GSK2297428],180 nM
3,Cc1c(Cn2c(C)c(C)n3c(=O)cc(N4CCOCC4)nc23)cccc1C(F)(F)F [GSK2328680],16 nM
4,Cc1c(Cn2c3ccccc3n3c(=O)cc(N4CCOCC4)nc23)cccc1C(F)(F)F [GSK2306394],680 nM
5,O=c1cc(N2CCOCC2)nc2n(Cc3cccc(Cl)c3Cl)c3ccccc3n12 [GSK2299009],860 nM
6,CCn1c(-c2c(N)noc2C)nc2cnccc21 [SB-737856],> 10000 nM
7,O=C1NC(=O)C(c2ccc(Cl)cc2)=C1Nc1cccc(Cl)c1 [SB-317651],160 nM

# Reference: paper PMC5540273 (PLoS ONE, 2017)
